Results on 58 molecules are retold here after article PMC4336329 (PLoS ONE, 2015).

About 14,000 (4.5%) of roughly 310,000 compounds showed an effect of 50% or more. The effect is printed as a negative number. This excerpt belongs to a sample that is enriched for strong results.
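Note: peak tail current of the secondary pulse compared with the same well before compound.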

The target in the assay is human ether-à-go-go-related gene (hERG) potassium channel (human, UniProt Q12809). The assay is described as follows: primary screen, population patch clamp on CHO cells stably expressing hERG; higher = less effect of the substance.
Sequence of human ether-à-go-go-related gene (hERG) potassium channel (Q12809 whole entry, looked up): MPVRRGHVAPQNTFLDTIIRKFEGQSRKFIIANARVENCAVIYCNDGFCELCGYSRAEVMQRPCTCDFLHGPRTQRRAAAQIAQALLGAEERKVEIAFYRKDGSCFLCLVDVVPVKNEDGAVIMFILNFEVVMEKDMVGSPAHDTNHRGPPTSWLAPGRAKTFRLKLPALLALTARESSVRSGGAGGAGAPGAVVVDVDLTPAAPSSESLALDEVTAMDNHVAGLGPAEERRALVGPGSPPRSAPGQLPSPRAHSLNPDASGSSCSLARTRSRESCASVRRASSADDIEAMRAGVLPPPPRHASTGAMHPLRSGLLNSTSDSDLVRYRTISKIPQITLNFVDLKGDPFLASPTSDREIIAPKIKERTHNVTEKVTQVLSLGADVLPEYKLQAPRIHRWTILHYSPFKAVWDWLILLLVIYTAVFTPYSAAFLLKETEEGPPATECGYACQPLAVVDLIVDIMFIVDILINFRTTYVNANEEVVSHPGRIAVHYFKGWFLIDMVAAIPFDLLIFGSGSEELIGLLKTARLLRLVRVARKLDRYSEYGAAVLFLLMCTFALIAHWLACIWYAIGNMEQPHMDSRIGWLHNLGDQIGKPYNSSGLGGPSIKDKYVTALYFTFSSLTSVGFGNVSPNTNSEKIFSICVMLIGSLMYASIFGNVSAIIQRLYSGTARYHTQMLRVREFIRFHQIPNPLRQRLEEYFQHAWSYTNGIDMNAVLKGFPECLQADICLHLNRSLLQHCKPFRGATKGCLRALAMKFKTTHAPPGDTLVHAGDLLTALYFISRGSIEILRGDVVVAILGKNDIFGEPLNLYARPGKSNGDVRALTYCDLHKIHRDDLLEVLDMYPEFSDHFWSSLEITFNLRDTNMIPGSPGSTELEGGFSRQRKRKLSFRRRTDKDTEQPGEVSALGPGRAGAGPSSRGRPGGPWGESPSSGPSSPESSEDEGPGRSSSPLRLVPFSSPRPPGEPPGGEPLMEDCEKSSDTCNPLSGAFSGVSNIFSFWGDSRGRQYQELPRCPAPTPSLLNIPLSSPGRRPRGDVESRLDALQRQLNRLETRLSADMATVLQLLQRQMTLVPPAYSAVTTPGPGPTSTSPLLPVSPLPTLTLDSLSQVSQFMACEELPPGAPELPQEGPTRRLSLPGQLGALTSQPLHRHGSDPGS
Take `COc1cccc(CN2C(=O)CCC2(C)C(=O)NC2CCCCCC2)c1` (stereo not shown): the “hERG current change (%, negative = inhibition) at 10uM” value is reported as -11.7%.
For `Cc1ccc(CN2CCN(/N=C/c3cccnc3)CC2)c(C)c1` the value was -47.5%; for `CCOC(=O)C1CCCN(Cc2ccc(OCc3ccccc3)cc2)C1.O=C(O)C(=O)O` (stereo not shown), -40.6%.
`Cc1nnc(NC(=O)CSc2ccc(-c3ccco3)nn2)s1`: the “hERG current change (%, negative = inhibition) at 10uM” value amounted to 9.75%.
Under `Cc1ccc2[nH]c(=O)c(CN(CC3CCCO3)C(=S)NCc3ccco3)cc2c1` (stereo not shown) stands -8.49%; under `C=CCn1cccc(C(=O)Nc2ccc(SC)cc2)c1=O`, -15%; under `O=C1CCCC(=O)N1c1ccc(O)cc1`, 2.73%.
For `CC(=O)c1cccc(CN2CCN(Cc3ccc(C)cc3)C(CCO)C2)c1` (stereo not shown) the value was -69%.
For `O=C(NCc1ccccc1Cl)c1cccc(NC(=O)c2ccccc2)c1` the value was -8.78%.
Consider `O=C(NCCOc1ccc(Cl)cc1)c1ccc2c(c1)OCCO2`, for which the “hERG current change (%, negative = inhibition) at 10uM” value was -7.8%.
For `CCOCCn1c(SCc2ccc(C)cc2)nc2c1c(=O)[nH]c(=O)n2C` the value was 14.5%; for `O=C(C[n+]1cc(-c2ccc(F)cc2)n2c1CCC2)OCc1ccccc1.[Br-]`, -11.9%; for `COC(=O)c1ccc(NC(=O)CCS(=O)(=O)c2ccc(Br)cc2)cc1`, 28.8%.
`O=C1c2ccccc2C(=O)N1n1cccc1`: the “hERG current change (%, negative = inhibition) at 10uM” value was 8.7%.
Under `Cc1ccc(C(=O)N2CCN(Cc3nc4sc5c(c4c(=O)[nH]3)CCCC5)CC2)cc1` stands -76%.
Under `COc1ccc(C2C(C(C)=O)=C(O)C(=O)N2CCc2c[nH]c3ccccc23)cc1` (stereo not shown) stands 13.7%; under `COc1ccccc1C(CC(=O)Nc1ccc(Cl)cc1)c1ccc(OC(C)C)cc1` (stereo not shown), 1.17%; under `O=C(Nc1ccc(Cl)cc1F)C1CC1c1ccccc1` (stereo not shown), 12.6%.
For `Cc1ccc(C(C(=O)NC2CCCC2)N(C(=O)CNC(=O)c2cccs2)c2cccnc2)o1` (stereo not shown) the value was -11.1%.
For the molecule `S=C(Nc1ccc(Cl)cc1)NC1CC2CCCC(C1)N2C1CC1` (stereo not shown), the “hERG current change (%, negative = inhibition) at 10uM” value is reported as -32.9%.
Under `CCOC(=O)c1ccc(NC(=S)NC(=O)COc2ccccc2)cc1` stands 11%.
Under `N=c1c(C(=O)NCc2ccco2)cc2c(=O)n3ccccc3nc2n1CCc1ccccc1` stands -76.7%.
Under `COc1cc(-c2cc(C(=O)Nc3ccc(S(N)(=O)=O)cc3)c3ccccc3n2)cc(OC)c1OC` stands 29.2%.
As to `CCc1ccc(NC(=O)CSc2nnc(C3CC3)n2CC2CCCO2)cc1` (stereo not shown), the “hERG current change (%, negative = inhibition) at 10uM” value is -22.4%.
For `Cc1csc(NC(=O)c2c(-c3c(F)cccc3Cl)noc2C)n1` the value was -10.9%.
For `O=C1C=C(Nc2ccccc2)CC(c2ccccc2)C1` (stereo not shown) the value was 9.51%; for `COc1ccc(Cl)cc1S(=O)(=O)Oc1ccc(NC(C)=O)cc1`, -51.7%.
Turning to `Fc1cccc(Cl)c1CSc1ccc(-c2ccco2)nn1`, the “hERG current change (%, negative = inhibition) at 10uM” value worked out at 1.19%.
Under `O=c1oc(-c2cccs2)nc2sc3c(c12)CCCC3` stands -1.83%.
For `NC(=O)c1ccc[n+](CC(=O)c2cccc([N+](=O)[O-])c2)c1.[Br-]` the value was 16.9%; for `O=C(NNC(=O)C1CCN(Cc2cccc(F)c2)CC1)c1cccc(Cl)c1`, -8.28%.
For `O=C(Nc1ccnn1C1CCN(C/C=C/c2ccccc2)CC1)c1cccc(F)c1` the value was -70.9%.
Take `O=C(Cc1ccccc1)NCC(=O)Nc1ccccc1Br`: the “hERG current change (%, negative = inhibition) at 10uM” value is 16.8%.
In the case of `CCOC(=O)c1c(C)oc2c1cc(NS(=O)(=O)c1ccc(C(=O)O)cc1)c1ccccc12`, the “hERG current change (%, negative = inhibition) at 10uM” value is listed as -60.7%.
Under `CCOc1ccc(-c2nnn(CC(=O)c3cc(OC)ccc3OC)n2)cc1` stands -7.91%.
For `c1ccc2[nH]c(SCc3cscn3)nc2c1`, the “hERG current change (%, negative = inhibition) at 10uM” value is 2.76%.
For `FC(F)(F)c1cccc(N2CCN(Cc3ccoc3)CC2)c1` the value was -60.4%; for `COc1ccc(C2CC(c3ccc(F)cc3)Nc3nc(N)nn32)cc1` (stereo not shown), -27%; for `CCN(CC)CCNC(=O)C(Oc1ccccc1)Oc1ccccc1`, -65.4%.
In the case of `NC(=O)c1ccsc1NC(=O)c1coc2ccccc2c1=O`, the “hERG current change (%, negative = inhibition) at 10uM” value was -2.56%.
Under `CC(=O)OCC1(C)CN(c2ccccc2)NC1=O` (stereo not shown) stands 13.7%.
For `COc1cc2nc(N(CCCN(C)C)C(=O)c3ccc(S(=O)(=O)N(C)C4CCCCC4)cc3)sc2cc1OC.Cl` the value was -51.6%.
Under `COc1cc(C(=O)N2CCN(c3ccccc3OC)CC2)c([N+](=O)[O-])cc1OC` stands 18.5%.
For the molecule `COc1ccc(C2c3ccc(O)cc3Oc3ncn(CCCO)c(=N)c32)cc1` (stereo not shown), the “hERG current change (%, negative = inhibition) at 10uM” value is listed as -22.8%.
On to `CCOc1cccc(CN2CCN(c3cccc(C(F)(F)F)c3)CC2)c1O`, for which the “hERG current change (%, negative = inhibition) at 10uM” value is on record as -46.6%.
For `Cc1ccc(CNC(=O)CCn2cc(-c3ccc(C)cc3)nc2-c2ccncc2)cc1` the value was -45.1%; for `O=C(CSc1nc(=O)n(CCCN2CCOCC2)c2c1CCCC2)Nc1cccc(Cl)c1`, -62.2%; for `COc1ccc(-c2cc(C3CCN(Cc4ccc([N+](=O)[O-])cc4)CC3)[nH]n2)cc1`, -73%.
Under `COc1ccc(/C=C2\CCc3ccccc3C2=O)cc1CN1CCOCC1` stands -33.6%; under `CCCCN(C)Cc1c(C)[nH]c2ccc(OCC)cc2c1=O`, -39.9%; under `O=C(N/C(=C\c1ccc(Br)cc1)C(=O)N1CCOCC1)c1ccc([N+](=O)[O-])cc1`, -75.5%.
For `CNc1nnc(-c2ccc(N(C)C)cc2)s1` the value was 8.65%; for `O=C(NCc1ccccc1)C1CCCN(S(=O)(=O)c2cccs2)C1` (stereo not shown), -0.56%; for `COc1ccc(Cl)cc1NS(=O)(=O)c1cn(C)nc1C`, 7.1%.
Take `O=C(NNC(=S)Nc1ccc(Cl)c(Cl)c1)c1cccc([N+](=O)[O-])c1`: the “hERG current change (%, negative = inhibition) at 10uM” value is 36%.
Under `O=C(Oc1c(Cl)cc(Cl)c2ccccc12)N1CCCC1` stands -25.9%; under `O=C(CN1CCCCCC1)Nc1ccc(Cl)cc1F`, -2.05%; under `Cc1ccc(OCCCCNC2CCCC(C)C2C)c(C)c1.O=C(O)C(=O)O` (stereo not shown), -56.9%.
